Results: PubChem BioAssay (EPA / NIEHS)
“And” between values parts separate entries of the source, which are not always exact repeats. Equal values may be shown once. The source made the active and inactive calls. The calls were made as follows: active = hit-call score of the fitted dose curve at least 0.9, where 1 is the maximum; inactive = score below 0.9.

Assay: BSK_LPS_SRB: Viability Assessment in the BioMAP Diversity Plus: LPS Assay (AID 2283079);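 also: measured one day after compound addition; fitted in both directions against DMSO so loss or gain of signal counts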
Conditions: primary human HUVEC with PBMC
Protocol: BSK_LPS is a cell-based, multiplexed-readout assay that uses umbilical vein endothelium and peripheral blood mononuclear cells, a human vascular primary cell co-culture, with measurements taken at 24 hours after chemical dosing in a 96-well plate.BSK_LPS_SRB is an assay component measured in the BSK_LPS assay. It measures 0.1% sulforhodamine related to cell death using Sulforhodamine staining technology.Data from the assay component BSK_LPS_SRB was analyzed into 1 assay endpoint. This assay endpoint, BSK_LPS_SRB, was analyzed with bidirectional fitting relative to DMSO as the negative control and baseline of activity. Using a type of viability reporter, gain or loss-of-signal activity can be used to understand changes in the signaling. Furthermore, this assay endpoint can be referred to as a primary readout, because this assay has produced multiple assay endpoints where this one serves a signaling function. To generalize the intended target to other relatable targets, this assay endpoint is annotated to the cell morphology intended target family, where the subfamily is cell conformation.
The levels of cell surface (or secreted, indicated by the prefix "s") biomarker endpoints were measured by ELISA. Overt cytotoxicity to cells in confluent adherent cultures (all systems other than the BT system) was assessed by measuring total protein levels using sulforhodamine B (SRB) staining in parallel cultures at the time of biomarker measurements, indicated as SRB endpoints. For proliferation assays for adherent cell types, individual cell types are cultured at sub-confluence and relative cell numbers quantified by SRB staining at time points optimized for each system (48 h: 3C and CASM3C systems; 72 h: BT and HDF3CGF systems; 96 h: SAg system). SRB was performed by staining cells with 0.1% SRB after fixation with 10% TCA and reading wells at 560 nm.Viability and proliferation of PBMC (T cells) was quantified by Alamar Blue reduction for the SAg and BT systems. For PBMC viability (referred to as PBMC Cytotoxicity within the assay endpoint names), cells were plated (75,000/well in a 96-well plate) and then chemical samples added for 1 h before addition of activators, SEB and TSST-1 (20 ng/mL final concentration each). Cells were incubated for 90 h. Then, Alamar Blue (20 uL/well) (Invitrogen, Cat DAL1100) was added for 6 h, and the plates were read with a fluorescence microplate reader at 546/580 nm (excitation/emission). For PBMC proliferation, cells were plated and activated as above but incubated for only 16 h prior to addition of Alamar Blue. Plates were read after 6 h.

SMILES | outcome | AC50
Cc1ccc([N+](=O)[O-])cc1N | inactive | 
Nc1ccc(C(=O)O)cc1 | inactive | 
C=CC(=O)OCCCCCCCC(C)C | inactive | 
c1ccc(Nc2cccc3ccccc23)cc1 |  | 31.5 µM (active) and 32.4 µM (active)
Fc1ccc(Br)cc1 | inactive | 
C=CC(=O)NC(C)(C)C | inactive | 
C=CC(=O)OCC(C)OCC(C)OCC(C)OC(=O)C=C (stereo not given) |  | 22.9 µM (active)
C=CC(=O)OCCCCCCOC(=O)C=C |  | 20 µM (active)
C=C(C)C(=O)OCCCCCCCCCCCC | inactive | 
Nc1nc(N)nc(-c2ccccc2)n1 | inactive | 
O=C(Oc1ccccc1)c1ccccc1C(=O)Oc1ccccc1 | inactive | 
COC(OC)(C(=O)c1ccccc1)c1ccccc1 | inactive | 
CC1(C)CC(O)CC(C)(C)N1[O] | inactive | 
C1CNCCN1 | inactive | 
COc1ccc(C(=O)c2ccccc2)c(O)c1 | inactive | 
Oc1ccc(/C=C/c2cc(O)cc(O)c2)cc1 |  | 20 µM (active)
C=CC(=O)NCOCCCC | inactive | 
O=C(O)C(F)(F)C(F)(F)C(F)(F)C(F)(F)C(=O)O | inactive | 
CC=C(C)C(C)=O | inactive | 
O=C(Cl)c1c(Cl)c(Cl)c(C(=O)Cl)c(Cl)c1Cl | inactive | 

SMILES | outcome | AC50
CCCCCC1=CCCC1=O | inactive | 
C=CCCCCCCCCC=O | inactive | 
CCOC(=O)C1=NOC(c2ccccc2)(c2ccccc2)C1 | inactive | 
CC(Cl)COP(=O)(OCC(C)Cl)OCC(C)Cl (stereo not given) | inactive | 
CCCCCCCCCCCC(C)=O | inactive | 
CCCCCCOC(=O)CCCCC(=O)OCCCCCC | inactive | 
CC(C)[N+](C)(CCOC(=O)C1c2ccccc2Oc2ccccc21)C(C)C |  | 3.97 µM (active)
CC(C)C(=O)OCCc1ccccc1 | inactive | 
CC(CCC(=O)O)(c1ccc(O)cc1)c1ccc(O)cc1 | inactive | 
C[N+](C)(C)CCCNS(=O)(=O)C(F)(F)C(F)(F)C(F)(F)C(F)(F)C(F)(F)C(F)(F)C(F)(F)C(F)(F)F |  | 22.5 µM (active) and 33.8 µM (active)
Oc1c(Cl)cc(Cl)c(Cl)c1Cl |  | 20 µM (active)
COc1ccc(C(=O)/C(Br)=C\C(=O)O)cc1 |  | 27.9 µM (active) and 31 µM (active)
Cc1c(O)cccc1O | inactive | 
CC/C=C\C/C=C\C/C=C\CCCCCCCC(=O)OC |  | 27.8 µM (active)
CC(C)c1cccc(C(C)C)c1N | inactive | 
Clc1cc(Cl)c(Cl)c(Cl)c1Cl | inactive | 
CCCCCCCCCCCC(=O)N(C)CC(=O)O | inactive | 
CC1=CC=C(C(C)C)CC1 | inactive | 
CCc1cccc(C)c1N(C(=O)CS(=O)(=O)O)C(C)COC (stereo not given) | inactive | 
Nc1cccc(N)n1 | inactive | 
